This note sets out measurements from PubChem BioAssay AID939 (National Center for Advancing Translational Sciences (NCATS), 2007).

Records with an inconclusive call do not appear. Values without a mark were called inactive. Activity calls are given as the source filed them. The call rests on the fitted dose curve; in most records, active means well fitted activation curve with a large enough effect in the main read-out, with a control signal flat; inconclusive means small, poorly fitted or top-dose-only effect, or effect the other way, or a change in a side signal; inactive means no such curve, though single readings can be large or run the other way.
Potency means the concentration at half of the fitted maximal effect.

This experiment deals with Thyrotropin receptor (Homo sapiens) (UniProt P16473). Nature of the experiment: Confirmation Concentration-Response Assay for Agonists of the Thyroid Stimulating Hormone Receptor. On activation: % of control where 0% means no effect. The note with it: HEK293 TSHR-CNG cells, membrane potential dye, cAMP; series mostly up to 25.6 µM; activation: at the top concentration. Summed up: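 Read-out: membrane potential dye fluorescence (emission 590 nm) after 30 min compound exposure, reflecting cAMP-gated CNG opening in TSHR/CNG HEK 293 cells. Dye with 100 uM RO 20-1724 pre-equilibrated 60 min at room temperature. CNG-only parental cells control.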
Thyrotropin receptor (Homo sapiens), sequence (P16473 whole entry, looked up): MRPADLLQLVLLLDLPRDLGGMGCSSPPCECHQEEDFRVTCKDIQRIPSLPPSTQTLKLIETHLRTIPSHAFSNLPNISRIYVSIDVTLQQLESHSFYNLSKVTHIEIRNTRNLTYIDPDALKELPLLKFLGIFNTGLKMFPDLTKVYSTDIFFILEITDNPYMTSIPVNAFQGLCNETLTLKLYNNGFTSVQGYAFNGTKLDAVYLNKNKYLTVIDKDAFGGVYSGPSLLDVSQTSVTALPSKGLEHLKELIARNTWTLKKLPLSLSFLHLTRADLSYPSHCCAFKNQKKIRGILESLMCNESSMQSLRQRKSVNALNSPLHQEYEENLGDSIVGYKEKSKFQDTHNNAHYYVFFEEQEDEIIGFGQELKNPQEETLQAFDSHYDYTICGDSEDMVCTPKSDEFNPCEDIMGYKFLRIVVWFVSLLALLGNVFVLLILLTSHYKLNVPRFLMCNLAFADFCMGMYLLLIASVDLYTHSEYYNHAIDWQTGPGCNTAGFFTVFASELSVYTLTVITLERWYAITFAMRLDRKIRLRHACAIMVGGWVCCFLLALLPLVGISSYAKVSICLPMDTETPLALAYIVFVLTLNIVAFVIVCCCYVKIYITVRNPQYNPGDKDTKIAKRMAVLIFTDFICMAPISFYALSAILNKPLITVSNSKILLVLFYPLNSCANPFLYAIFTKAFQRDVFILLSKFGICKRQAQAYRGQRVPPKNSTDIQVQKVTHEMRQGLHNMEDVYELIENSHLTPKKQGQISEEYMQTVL
Take `COc1ccc(C(=O)N(Cc2ccco2)Cc2cccs2)c(O)c1`: the Potency is 1 µM (active).

As to `O=C(COC(=O)C1c2ccccc2Oc2ccccc21)Nc1ccc2c(c1)OCO2`, the Potency was 12.6 µM (active).

Consider `Oc1ccccc1Cn1c(-c2ccccc2O)nc2ccccc21`, for which the Potency was 12.6 µM (active).

For the compound `Cc1cc(-n2c(C)cc(C(=O)CSc3nnnn3-c3ccc(Cl)cc3)c2C)no1`, the Potency is 3.98 µM (active).

With `O=C(COC(=O)C12CC3CC(CC(C3)C1)C2)NCc1ccco1`, the Potency is 2 µM (active).

In the case of `Cc1cc(SCNC(=O)c2ccccc2)ncn1`, the “activation” value was 9.24%.

Regarding `Cc1occc1-c1nnc(SCC(=O)NCc2ccc3c(c2)OCO3)n1CC(C)C`, the Potency is 12.6 µM (active).

In the case of `O=C1CC(c2ccco2)CC2=C1C(c1ccccc1)n1nc(C(F)(F)F)nc1N2` (stereo not given), the Potency is 1 µM (active).

Take `CCOC(=O)C1C(=O)Nc2nc(C)nn2C1c1ccccc1` (stereo not given): the “activation” value is 10.8% [at 32.9 µM].

With `CCOC(=O)CSc1nnc(NC(=O)c2cccc(S(=O)(=O)N3CCCCC3)c2)s1`, the “activation” value was -211%.
